109 sequences from PubChem BioAssay AID1347426 (Functional Genomics Laboratory (NCATS/FGL), 2020) can be followed below.

Screen size: about 31,000 sequences; about 1,400 (4.5%) were called active. This excerpt belongs to a sample that is enriched for actives. Unmarked numbers belong to inactive results.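 How the source made its calls: active means median seed-adjusted z-score above 1 or below -1; inactive means the rest.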

A short description of this test: Novel Modifiers of Survival Motor Neuron (SMN) Protein: Gene Identification via Genome-wide siRNA Screen.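 Further: luminescence tracks full-length SMN protein made from the SMN2 reporter.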 The note with it: HEK293T SMN2-luciferase reporter, siRNA knockdown, 72 h; actives lie on both sides. A digest of the protocol:
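HEK293T cells stably expressing an SMN2 splicing/cDNA-luciferase reporter were reverse-transfected with a druggable-genome siRNA library and read by luminescence at 72 hours; hits defined by MAD score above 1.0 or below -1.0.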
A general note: In a reporter assay the amount or activity of a reporter protein is the signal.
Consider GGAACGAGAUUGUCAGAUUTT against POLR2B, for which the median seed-adjusted z-score is -4.81 (active).
Next, GCUUCUUCGAGAAACAGAATT against RBMY1F: 0.2; GGCACGUCCUGUUACACCATT against LMO4: -0.067.
With GCAAAGAUAGAAGAAGAUATT against DDI2, the median seed-adjusted z-score is 1.27 (active).
Next, AGGGAACAAGUUUACCAAATT against GTF2IRD1: -0.282; GAUGGAAACAUUGAAUAUATT against GTPBP2: -0.166; AGACAGUGUGGGUCCUGGATT against CD300E: 0.337.
The result for GAACUGCACGUGUACAACATT against HCFC1 reads 1.47 (active); that for AGAAUAAGUUCAAACAGGATT against RAB4B, -0.207.
Next, GCUCAAUGCAGGUAUUCAATT against KLF8: 0.0976; GCCGUUUCAUGUUUGUCUATT against TRPV1: -0.12.
As for CGUUGUCACUGAGAUCACATT against AVIL, the median seed-adjusted z-score is -0.127.
The result for GAAUAAAAACGACCUCUUUTT against LZTR1 reads 0.293.
The result for CCAACAAGGUAGACCCAUUTT against PSMC5 reads -1.06 (active); that for UCAACUGACUCAUACCUGUTT against KCNMB1, -0.465; that for CCUCAUCAACUCUGACAUATT against LMO2, 0.
For GAGUGAGACUGGGACAAGATT against TAPBP, the median seed-adjusted z-score is -0.786.
Turning to CAUGGAACAUUGUGAGAAATT against RPS6KB1, the median seed-adjusted z-score is 1.4 (active).
The result for CGACACCGGAUAAACCAAATT against HES1 reads -0.262.
The result for GCCCAAUACUUGCAAGUGATT against KCNA2 reads -1.03 (active); that for GAGCUUCACUCAAAAAUCATT against ZNF160, -0.454.
For the sequence CAUCAUCUAUGUAAGCCUATT against PRKD1, the median seed-adjusted z-score was -0.323.
The result for CCGUCAUGCACUUACCUUUTT against ADCY9 reads 0.269; that for UCCUAACCUCAGAAACUGATT against CAPS, -1.25 (active); that for GCAUCAACAAUAUCCGGGATT against FARSA, -0.158.
The result for CAAGAUCUCAAGAAAUUCATT against CDK2 reads -0.347; that for GCAUCUUUCUGAGUUCACUTT against SLC22A11, 0.
Take ACACGGCAUUAAAAAGCUATT against JRK: the median seed-adjusted z-score is -0.624.
Next, GGAAUACAGUGACGACAAATT against ING5: -0.193.
Regarding GGUUCUCAGGAGCACCAGATT against OASL, the median seed-adjusted z-score was 1.02 (active).
Next, GAUACGCCCUUAUAAUGCATT against ZBTB11: -0.105; CAUCAUUUCAGACAAGUUUTT against DDO: -0.202; CUAUGACUGGAUUAGCGUATT against BEST2: 0.415.
Next, GGAUGUUUUCGAAACGCAUTT against BRDT: -0.357; GACCCAGCCGAAUACAACATT against NDUFB4: -0.697; GCUUGGAGGAUUUCAUGGATT against POFUT1: 0.
With GAAAGAUGGUGUUGACUUUTT against ALDOB, the median seed-adjusted z-score was -1.34 (active).
Next, CGCUUAACAUUGGAGUUCATT against ATG7: -0.328; GAUAUGUAUUCAUACUAAUTT against SNX10: 0.391.
As for CCAUCACGUUCAUUACCUUTT against GAN, the median seed-adjusted z-score is -1.07 (active).
For the sequence UCGUCUUUGUCACCCGAAATT against CCL5, the median seed-adjusted z-score is 0.11.
In the case of GGUUAAUAUUGCGAAAGUATT against TXNDC1, the median seed-adjusted z-score is 0.458.
The result for GAGUGGAAGUCAUACCCUATT against TTLL3 reads -0.194; that for GGCUGUACAUCUGGACCAATT against NFKBIE, -0.452; that for CGGAUUUGUUGCUAAAUGATT against PCDHB8, 1.15 (active).
Next, GCAUCUUCACCAAAGUCAUTT against RHEBL1: -0.268; CCUGCCCAGAGAUACGAAATT against SMURF1: -1.4 (active); CAACGGUAAUUAUCAGUCATT against FABP7: 0.562.
As for CAAUGAUCCCGGGCAUUUATT against RPP21, the median seed-adjusted z-score was -1.09 (active).
The result for AAAUCCCUUUGACACCUUUTT against DNAJB1 reads 0.466; that for GAAUAAUGCUUAUGCUAGATT against CLIC6, -0.00828; that for CUCAAUCCAUAGUAAGUAUTT against ZNF678, 0.172.
The result for GGAGGAUCCCAUUAUACUATT against LPA reads -0.321; that for GAGUAUCUCUGAAACCUCUTT against IL1A, 1.12 (active); that for GGUAAAGAAUUCUCCGGAATT against FUS, 0.92.
Next, CAGAGGAGCUACAAAAGUATT against MX1: -1.49 (active); GAACACUCUAUGUCUAAUATT against MYNN: 0.0702; GUCCUGAAGUCACUCCGAUTT against FUT10: -0.629.
Regarding CAUUCGCAAAGGUAUCAUUTT against SLC20A2, the median seed-adjusted z-score was -0.0546.
The result for GGACAAGAAGCAAAUGACATT against OLIG2 reads 0.00944.
Next, GCAUUUUCCGCCUACCACATT against POLM: -1.55 (active).
Regarding CAAUGAAGAUAUGUUUAGATT against WBP5, the median seed-adjusted z-score is 0.452.
The result for CUGGAAUGGUUGUCUGGUATT against SERTAD1 reads 0.376.
Next, GCAACAACCUGAUUAAGGATT against MED24: -2.3 (active).
The result for GUCUUUAGCUGACCUGAAUTT against DMD reads -0.626.
Regarding AGCUGGGCUUUAUCGUGGATT against P2RX2, the median seed-adjusted z-score was 0.0454.
The result for UGGUCUCAAUGACAGUAGATT against SNRPB reads -3.17 (active).
Next, GAACGUAAGAAAUACAAUUTT against HSPA4L: 0.288; GCCUUUACCCUUGAAGAAATT against ME3: 0.166.
Next, GGAGGUUCAGAAGCACCUATT against PACSIN2: 0.73.
As for GAACCAUGGAUGGUGAUAATT against ZNF287, the median seed-adjusted z-score was 0.0213.
The result for GCCGAGCUCUUUAUCCUCUTT against TRHDE reads 0.429.
The result for AGAUGUUCUGAGGCUGAUATT against OASL reads 1.02 (active); that for GUAUCACUCUUAGAAUCCATT against GP1BA, 0.0803.
The result for GAUACAUGAAGGUAUACAATT against POLR3G reads -0.485.
On to CUAUAAUUCCAGAGCAUAATT against KLF5, for which the median seed-adjusted z-score was -0.338.
For GAAGUAAGUUUGUUGUAGATT against PGAP1, the median seed-adjusted z-score is -0.272.
Next, GAAUGCUCCUUUACCAGAATT against GRB10: -0.0341; CACAGAUUCGAGAAAUUCATT against SF3B1: -3.65 (active).
On to GAAACGUGGUGAGACCUCATT against PRKX, for which the median seed-adjusted z-score was 0.0341.
Next, GAGAUUCAUCGGUUCAAUATT against WRNIP1: 0.00972; GGAUAAUAAGGAUCUAUUUTT against CPNE3: 0.109.
The result for CUCACAUAAUCAUAAUAGATT against ZNF41 reads 0.342.
For GGGAAACGAUAUUCAUACATT against ADAMTS19, the median seed-adjusted z-score was -0.39.
As to AGUUCAUUCUGACAGAUGATT against VDR, the median seed-adjusted z-score is -0.031.
Next, GAUUCUAGGAUAAGCACUATT against KLK8: 0.736.
The result for GGUCAAAGAGUUAUAGAUUTT against MKKS reads 1.03 (active).
Next, GAACAAUGAGUAUAUCCUATT against PPP2R5B: 0.237; GAAACCCUAUUACGAUGAATT against SOX30: -0.167; GAAAUCGACUCUCACCAAATT against IL18RAP: -0.681.
As for GGACAUGACAGCAACCUUUTT against EGR1, the median seed-adjusted z-score is 0.0836.
Next, CAAGUCCCAUUGAUCCUGATT against HLF: 0.0548; CAGAUGUCAUGAAUCAAGATT against RPUSD2: -0.215; CAAGCAUGGUCUUUCUACUTT against TUBB2A: 1.03 (active).
Next, GGGCAUCGCUAAACCCAAATT against LIF: 0.273; GGAGCUUCCCUAUAGUGAATT against HDAC3: 0.579; GAAGGUGUUUCAUACGAAUTT against SIPA1L1: 0.0925.
In the case of CGGACCCGCUGAGACAUUATT against HOXB6, the median seed-adjusted z-score was -0.168.
The result for GGAUCACCAACAAUCGCAATT against PDE6A reads 1.25 (active); that for GGUUGAAGCUUAUUGCAGATT against HARS2, 0; that for GCAUUGGAACGAUUCUAAATT against CTPS2, 1.08 (active).
Next, CGACCAAGAUUAUGGAAUUTT against ADAMTS17: 0.257.
Next, CCAAUACAGUGGACAGUUATT against EMR1: 0.255; UCAUGAACAUUGUCAAUGATT against ADAMTS2: -0.338; GGUAGAAUCUAGGUAUGCATT against RAD51: 0.594.
On to CCAUCACCGUUGAUGACAATT against JAK1, for which the median seed-adjusted z-score was 0.0199.
For GGAACUCUAUGGUCAUCUATT against SSTR1, the median seed-adjusted z-score is 0.285.
For the sequence CCCUUGAAGGCAAAGAUCATT against OPRK1, the median seed-adjusted z-score is -1.08 (active).
The result for GCCCAUAGAGGGUUCAGAATT against CCNT1 reads -0.72.
